We go through 20 compounds from PubChem BioAssay (EPA / NIEHS).

SMILES strings stand for the structures. “And” between values parts separate entries of the source, which are not always exact repeats. Equal entries are not always repeated. A structure can be active in one record and inactive in another. The source made the active and inactive calls. How the source made its calls: active means hit-call score of the fitted dose curve at least 0.9, where 1 is the maximum; inactive means score below 0.9.

Assay [1] concerns the target Myc proto-oncogene protein (Homo sapiens) (UniProt P01106). In words: ATG_Myc_CIS: Attagene CIS-FACTORIAL HepG2 Assay for human Myelocytomatosis (Myc) Proto-Oncogene Transcription Factor (AID 2282990). The note with it: HepG2, Attagene cis-reporter transcription factor activity; actives raise or lower the signal. The essentials:
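HepG2, transient MRTU transfection (cis promoters, endogenous TFs); 24 h dosing; TriZol RNA → oligo(dT) RT → PCR → 6-FAM primer extension → HpaI cut → CE. Bidirectional fit vs DMSO.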

Assay [2] is described as follows: ATG_NF_kB_CIS: Attagene CIS-FACTORIAL HepG2 Assay for human Nuclear Factor Kappa B (NF-kB) (AID 2282991). The note with it: HepG2 Attagene cis-factorial NF-kB reporter mRNA; actives raise or lower the signal. In outline: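 DMSO served as negative control and baseline for bidirectional curve fitting. Transiently transfected HepG2 cells were dosed for 24 h, then reporter transcripts were measured by RT-PCR with capillary electrophoresis detection.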

Assay [3] is described as follows: ATG_NRF2_ARE_CIS: Attagene CIS-FACTORIAL HepG2 Assay for human Nuclear Factor Erythroid 2 Related Factor 2 (NFR2) response to Antioxidant Response Elements (ARE) (AID 2282992).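 On AC50: reporter mRNA level measured by RT-PCR and capillary electrophoresis fluorescence.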 The note with it: HepG2 Attagene ARE/NRF2 reporter, transcription factor activity; actives raise or lower the signal. The essentials:
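Fluorescence intensity of reporter-specific cDNA fragments, separated by capillary electrophoresis, reflects mRNA induction in transfected HepG2 cells at 24 h. Activity is fitted bidirectionally, DMSO serving as baseline.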

Assay [4] can be described thus: ATG_Oct_MLP_CIS: Attagene CIS-FACTORIAL HepG2 Assay for human Octamer-Binding Transcription Factor (Oct) (AID 2282993). The note with it: HepG2 Attagene cis-factorial Oct reporter, mRNA; actives raise or lower the signal. In outline:
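HepG2 cells transiently transfected with cis-promoter-driven multiplexed reporter transcription units, dosed for 24 h. Reporter mRNA quantified by RT-PCR, fluorescent labelling, HpaI digestion and capillary electrophoresis; bidirectional fits versus DMSO baseline.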

For assay [5], the target named is Cellular tumor antigen p53 (Homo sapiens) (UniProt P04637). Kind of assay: ATG_p53_CIS: Attagene CIS-FACTORIAL HepG2 Assay for human p53 Transcription Factor (AID 2282994). The note with it: HepG2 p53 cis-element reporter, Attagene mRNA; actives raise or lower the signal. The essentials: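 Transiently transfected HepG2 (multiple cis reporter transcription units); exposure 24 h; reporter RNA via RT-PCR, 6-FAM extension, 2 h HpaI digest at 37 C, CE detection; DMSO baseline.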
Cellular tumor antigen p53 (Homo sapiens), sequence (P04637 whole entry, looked up): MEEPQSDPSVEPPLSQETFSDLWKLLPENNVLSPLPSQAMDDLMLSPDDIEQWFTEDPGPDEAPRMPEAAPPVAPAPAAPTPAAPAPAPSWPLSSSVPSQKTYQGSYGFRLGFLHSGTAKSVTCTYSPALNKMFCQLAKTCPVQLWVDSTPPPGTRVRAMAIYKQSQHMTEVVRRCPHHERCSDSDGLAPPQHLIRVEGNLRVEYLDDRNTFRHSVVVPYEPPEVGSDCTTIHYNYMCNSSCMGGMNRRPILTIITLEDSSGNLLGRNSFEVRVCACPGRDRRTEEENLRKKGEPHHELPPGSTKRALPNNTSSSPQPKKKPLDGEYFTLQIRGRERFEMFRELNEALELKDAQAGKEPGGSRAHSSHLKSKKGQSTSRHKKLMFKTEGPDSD

Assay [6] can be described thus: BSK_3C_TissueFactor: BioMAP Diversity Plus: 3C Assay for Tissue Factor Biomarker Activity (AID 2282997). The note with it: BioMAP 3C HUVEC, tissue factor biomarker readout; actives raise or lower the signal. The essentials: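 In this endothelial system, HUVEC are treated for 24 h and Tissue Factor is assessed by ELISA, normalised to DMSO.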
A short description of assay [7]: BSK_3C_uPAR: BioMAP Diversity Plus: 3C Assay for Urokinase-type plasminogen activator receptor (uPAR) Biomarker Activity (AID 2282998). The note with it: BioMAP 3C HUVEC, uPAR biomarker ELISA; actives raise or lower the signal. In outline: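 Human umbilical vein endothelial primary cells were exposed to test chemical for 24 h. Cell-surface uPAR was then quantified by ELISA, and responses were fitted bidirectionally against DMSO as negative control and baseline.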

A short description of assay [8]: BSK_3C_VCAM1: BioMAP Diversity Plus: 3C Assay for Vascular cell adhesion molecule 1 (VCAM1) Biomarker Activity (AID 2282999). The note with it: BioMAP 3C HUVEC, VCAM1 ELISA, cytokine-stimulated; actives raise or lower the signal. The essentials:
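Activity fitted in both directions relative to DMSO, with ELISA measurement of the surface marker on primary HUVEC (3C) at 24 h post-treatment; parallel SRB staining (0.1% SRB, TCA-fixed, 560 nm) flagged overt cytotoxicity.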

Assay [9] in a line: BSK_4H_Eotaxin3: BioMAP Diversity Plus: 4H Assay for Eotaxin 3 Biomarker Activity (AID 2283000).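 On outcome: CCL26 protein level quantified by ELISA in parallel with SRB cytotoxicity check.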 The note with it: primary human endothelial cells (HUVEC); actives raise or lower the signal. In outline: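 ELISA quantitation of CCL26 (Eotaxin-3) protein from chemically dosed human vascular endothelial cells at 24 h; increases and decreases both scored relative to DMSO-treated baseline.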

Myc proto-oncogene protein (Homo sapiens), sequence (P01106 whole entry, looked up): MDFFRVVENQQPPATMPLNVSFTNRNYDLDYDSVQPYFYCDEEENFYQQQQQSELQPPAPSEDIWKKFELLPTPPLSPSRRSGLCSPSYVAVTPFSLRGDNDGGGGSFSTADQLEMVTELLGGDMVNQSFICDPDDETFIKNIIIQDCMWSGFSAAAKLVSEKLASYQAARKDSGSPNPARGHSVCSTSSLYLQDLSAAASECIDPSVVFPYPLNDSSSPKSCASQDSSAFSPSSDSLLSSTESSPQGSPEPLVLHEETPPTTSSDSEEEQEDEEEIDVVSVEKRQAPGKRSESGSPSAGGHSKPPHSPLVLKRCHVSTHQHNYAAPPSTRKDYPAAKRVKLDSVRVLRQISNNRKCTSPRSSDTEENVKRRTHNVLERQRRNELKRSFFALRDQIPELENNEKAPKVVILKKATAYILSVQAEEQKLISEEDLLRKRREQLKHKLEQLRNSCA

Regarding `COCC(C)OCC(C)O` (configuration not stated), the compound was called inactive in assay [1], in assay [2], in assay [3], in [4], in assay [5] and in assay [6]. Besides, the result in assay [7], in [8] and in assay [9] was inactive.

With `c1ccc2cc3c(ccc4ccccc43)cc2c1`, the AC50 was 1.21 µM (active) and 7.63 µM (active) in [4]; 2.48 µM (active) in [9]. For the same compound, the outcome in [4], in [5], in assay [6], in assay [7] and in assay [8] was inactive.

With `O=c1c(-c2ccc(O)cc2)coc2cc(O)ccc12`, the call in assay [1], in [2], in assay [3], in assay [4], in [5] and in assay [7] was inactive. Besides, the outcome in [8] and in assay [9] was inactive. Further, the AC50 in assay [4] is 100 µM (active); in assay [6] it was 15.7 µM (active).

For `CCCCCCCCC(=O)O`, the call in assay [3], in assay [4], in assay [5], in assay [6], in assay [7] and in [8] was inactive. Moreover, the result in assay [9] was inactive.

Take `FC(F)(I)C(F)(F)C(F)(F)C(F)(F)C(F)(F)C(F)(F)I`: the result in [2], in [4] and in assay [5] was inactive. Besides, in [3], the AC50 is 11.1 µM (active).

As for `CC(C)(C)c1cc(C(C)(C)C)c(O)c(C(C)(C)C)c1`, the compound was called inactive in [1], in assay [5], in assay [6], in assay [7], in assay [8] and in assay [9]. The AC50 in assay [3] is 49.6 µM (active) and 57.1 µM (active); in [4], 27.6 µM (active) and 43.2 µM (active).

As for `CCc1nn(C2CCCCC2)c2cc(C3(C#N)CCC(C(=O)O)CC3)ccc12` (configuration not stated), the AC50 was 24.9 µM (active) in [2], 7.5 µM (active) in assay [7], 4 µM (active) in [8] and 16.5 µM (active) in assay [9]. The compound was classed as inactive in [3], in assay [4], in assay [5] and in assay [6].

Turning to `O=C(/C=C/c1ccc(O)cc1)CC(=O)/C=C/c1ccc(O)cc1`, the outcome in assay [1], in assay [2], in assay [4] and in [5] was inactive. Also, in [3], the AC50 is 2.65 µM (active).

Take `CCCCC[C@H](O)CC(=O)CCc1ccc(O)c(OC)c1`: the compound was called inactive in assay [2], in [4] and in assay [5]. Also, the AC50 in assay [3] is 29.9 µM (active).

For the compound `OC1CCC(C2CCCCC2)CC1` (configuration not stated), the concentration at half-maximal activity (AC50) in assay [3] was 140 µM (active) [middle of 4 runs]. Further, the compound was called inactive in assay [4], in [5], in assay [6], in assay [7], in [8] and in [9].

Turning to `COC(=O)CCCCC(=O)OC`, the compound was classed as inactive in assay [3], in assay [4], in assay [5], in assay [6], in assay [7] and in [8]. In assay [9], the result was inactive.

For the compound `c1ccc2c(c1)ccc1ccccc12`, the compound was called inactive in [1], in assay [2], in assay [3], in [4], in assay [5] and in [7]. In addition, the outcome in [8] and in assay [9] was inactive. The AC50 in assay [6] is 3.97 µM (active).

Take `CN1CCC[C@H]1c1cccnc1`: the outcome in assay [3], in [4], in assay [6], in assay [7], in assay [8] and in assay [9] was inactive.

As to `CCCCOCCO`, the compound was classed as inactive in [2], in assay [3], in [4], in assay [5], in [6] and in assay [7]. The result in [8] and in assay [9] was inactive.

Turning to `OC1CCCCC1`, the outcome in assay [3], in assay [4], in assay [5], in assay [6], in assay [7] and in assay [8] was inactive. Also, the result in assay [9] was inactive.

With `CCCCCCCCCCCCCC[N+](C)(C)C`, the result in assay [1], in assay [2], in assay [4] and in assay [5] was inactive. Moreover, the AC50 in assay [3] was 5 µM (active) and 6.55 µM (active); in assay [4], 11.1 µM (active); in [6], 5.43 µM (active); in assay [7], 1.25 µM (active); in assay [8] it was 4.71 µM (active); in assay [9], 2.93 µM (active).

In the case of `CCCCCCCCCCCCN1CCCC1=O`, the result in assay [1], in assay [2], in assay [3], in assay [4] and in assay [5] was inactive. Further, the AC50 in [6] is 33.6 µM (active); in assay [7] it was 31.1 µM (active); in assay [8] it was 35.2 µM (active); in [9], 36.9 µM (active).

In the case of `CCOC(=O)CC(O)(CC(=O)OCC)C(=O)OCC`, the call in assay [1], in [2], in assay [3], in assay [4], in assay [5] and in [6] was inactive. Besides, the result in assay [7], in assay [8] and in assay [9] was inactive.

In the case of `Nc1cccc2c(N)cccc12`, the compound was called inactive in assay [2], in [4], in assay [5], in [6], in [7] and in [8]. The result in [9] was inactive. Further, the AC50 in assay [3] is 46.6 µM (active).

Turning to `Cc1ccc(S(=O)(=O)O)c(C)c1`, the compound was classed as inactive in assay [1], in assay [2], in assay [3], in [4] and in assay [5].
